RTF Ca sens inh: cardiac RTF calcium desensitization. P19429+P45379. IANBD-labeled cardiac RTF, Ca2+ fluorescence. inhibition, % at 7.15 µM. actives 0.12% (n = 340,000). AID 493244;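 active = inhibition above the mean inhibition of all tested compounds plus 3 SD, cut at about 17% in these data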;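 note: assay run at fixed EC70 calcium of 1.6 mM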
CRFR2-BP antag: blocks CRF-induced signaling of the CRF-BP/CRF-R2 complex; actives 0.59% (n = 350,000); HEK293 CRF-R2/CRF-BP, CRF-induced calcium fluorescence; inhibition, % at 11.8 µM;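 active = inhibition of the ligand-induced calcium signal above about 50% at the single tested concentration, limit read from the data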
CRFBP-R2 agonist: CRF-BP/CRF-R2 complex agonism; activation, % at 13.2 µM; HEK293 CRF-R2/CRF-BP, calcium dye fluorescence (FLIPR); percent of saturating CRF peptide response; AID 588473; actives 0.46% (n = 350,000);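 active = activation of at least 50%, plus an integration ratio under a set limit after plate pattern correction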;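 note: plate controls were neutral control wells without compound for no effect and CRF at EC100 for full effect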
RTF Ca sens act: cardiac RTF calcium sensitization. P19429+P45379. IANBD-labeled TnC RTF fluorescence at EC20 calcium; 0% EC20 calcium, 100% full calcium. activation, % at 7.2 µM. actives 0.24% (n = 340,000). AID 493008;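 active = activation above the mean over all tested compounds plus 3 SD, cut at about 30% in these data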;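 note: rise in fluorescence read as greater calcium sensitivity of cardiac thin filaments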
Active calls of the source: *; i = inactive; nt = no result given; + = active, no number; ! = a repeat was not active. An excerpt weighted towards active compounds, which were near 1.3% of everything screened.

SMILES | RTF Ca sens inh | CRFR2-BP antag | CRFBP-R2 agonist | RTF Ca sens act
Cc1cccc(C(=O)N2CCNC(=O)C2CC(=O)Nc2cccc(Cl)c2)c1 (stereo not given) | -2 | -7 | 0 | 0
CC(C)(C)OC(=O)N1CCC(c2cc(=O)n3[nH]cc(C(=O)Nc4ccc(F)c(Cl)c4)c3n2)CC1 | 8 | 12 | 0 | -5
CC1=C(C(=O)N2CCOCC2)CC(CC(=O)NCCc2ccccn2)C(=O)N1Cc1ccc(C(C)(C)C)cc1 (stereo not given) | nt | 24 | -1 | nt
CCOc1ccc(NS(=O)(=O)c2ccc(C(=O)N3CCCC(C)C3)cc2)cc1 (stereo not given) | -9 | -26 | 55* | 2
C=CCOC(=O)C1=C(C)NC2(O)c3ccccc3C(=O)C12O (stereo not given) | -3 | 69* | 2 | -2
CC(C)Cn1c(=O)c(CCC(=O)Nc2ccc(N3CCOCC3)cc2)nc2cc(Cl)ccc21 | -2 | 13 | 0 | -1
CCN(c1ccccc1)S(=O)(=O)c1ccc(NC(=O)c2ccco2)cc1 | -3 | 77* | -2 | -3
COc1ccc(C2/C(=C(/O)c3ccc(F)cc3)C(=O)C(=O)N2CCCN2CCOCC2)cc1OC (stereo not given) | -6 | -5 | -1 | -4
COc1ccc(S(=O)CC(=O)Nc2ccc(Cl)cc2Cl)cc1 (stereo not given) | -4 | 10 | -8 | -1
CN(C)c1ccc(C(CC(=O)O)NC(=O)c2ccc(Cl)cc2)cc1 (stereo not given) | -2 | 2 | -2 | -4
Cc1c(C(=O)Nc2ccccc2)cn2c(nc3ccccc32)c1C#N | 5 | 2 | 0 | 6
Cn1cc(/C=C/c2cc[n+](C)cc2)c2cc(F)ccc21 | -383 | -49 | 41 | 317*
C=C(C)C(=O)Oc1ccc(N2C(=O)[C@@H]3C4C=CC(C4)[C@@H]3C2=O)cc1 | -5 | 61* | -1 | -5
Cc1cn2c(N)c(/C=C3\C=Nc4ccccc43)c(=O)nc2s1 | -19 | 13 | 1 | 4
Cc1noc(C)c1COC(=O)c1ccccc1NC(=O)c1ccco1 | -2 | 11 | -5 | -4
CC(=O)Nc1ccc(Sc2ncccc2C(=O)Nc2ccc(OC(F)(F)F)cc2)cn1 | -7 | -59 | 130* | -14
O=C(Nc1nc(-c2ccccc2)cs1)c1ccccc1NS(=O)(=O)c1ccc(F)cc1 | -1 | 101* | 65* | -2
COc1cc(SC)ccc1C(=O)Nc1ncc(C)s1 | 4 | 105* | 0 | -2
CCOC(=O)c1c(N)sc(C(=O)N2CCCC2)c1C | -2 | 3 | -1 | 1
COc1c(Cl)cc(-c2noc(C)c2C(=O)NCc2ccc3c(c2)OCO3)cc1Cl | -11 | -37 | 71* | 10
COc1ccc(C(CCN2CCCCC2)c2c(OC)cc(OC)c3c(-c4ccccc4)cc(=O)oc23)cc1 (stereo not given) | 5 | -32 | 59* | 4
COc1cc(C2C=C(c3cccs3)Nc3ncnn32)cc(OC)c1OC (stereo not given) | -497 | -162 | 221* | 386*
CNc1ccc2c3c(cccc13)C(=O)N(C)C2=O | i | -118 | 170* | +
CCn1c(O)c(/C=N/NC(=O)c2ccncc2)c(=O)n(CC)c1=S | -88 | -11 | 11 | 97*
COc1cc2c(cc1OC)CN(C(=O)CCNC(=O)c1ccccc1Cl)CC2 | 4 | -1 | -1 | -5
SMILES | RTF Ca sens inh | CRFR2-BP antag | CRFBP-R2 agonist | RTF Ca sens act
CCCCn1c(N)c(N(Cc2ccccc2)C(=O)COc2ccccc2F)c(=O)[nH]c1=O | 4 | 9 | 1 | -2
O=C1CCc2ccc(NS(=O)(=O)c3ccc(F)cc3)cc2N1 | -5 | -10 | -3 | 7
CCOC(=O)C1=C(C)N=c2s/c(=C/c3cccc([N+](=O)[O-])c3O)c(=O)n2C1c1ccc(OC)cc1OC (stereo not given) | 1 | 59* | -1 | -1
O=C(C1CCCN(S(=O)(=O)c2ccccc2[N+](=O)[O-])C1)N1CCCC1 (stereo not given) | -1 | 7 | 1 | -10
O=S(=O)(NC1CCCCC1N1CCN(c2cccc(Cl)c2)CC1)c1ccccc1 (stereo not given) | 1 | -26 | 9 | -3
COc1cc(/C=C2\SC(=S)N(NC(=O)c3cccc(O)c3)C2=O)ccc1O | -20 | -62 | 64* | 11
CCNCCC(=O)N1c2ccccc2Sc2ccc(C(F)(F)F)cc21 | -10 | -18 | 13 | 1
COc1ccc(/C=C2\CC/C(=C\c3ccc(OC)cc3OC)C2=O)c(OC)c1 | -72 | -84 | 88* | 24
COc1ccc2c(c1)C=C(CN1CCN(C3CCCC3)C(CCO)C1)CO2 (stereo not given) | 1 | -9 | 3 | 5
CN1C(=O)c2cccc3c(N(C)C)ccc(c23)C1=O | -22 | -44 | 55* | 16
CC(C)(C)C1CCc2c(sc(NC(=O)C3CC=CCC3C(=O)O)c2C#N)C1 (stereo not given) | 0 | 61* | -3 | 0
CN(N=Nc1nc[nH]c1C(=O)NN)C1CCCCC1 | -14 | 15 | 3 | 19
CC(C)C(Sc1nc(-c2ccccc2)cc(-c2ccccc2)c1C#N)C(=O)O (stereo not given) | -5 | 68* | 0 | -1
N#Cc1ccc(CSC2=NCCN2)cc1 | -6 | 104* | -1 | -3
CCOC(=O)C1=C(c2ccccc2)OC(N)=C(C#N)C1c1ccc(Cl)s1 (stereo not given) | -13 | 0 | -4 | 3
CCN1CC=C2C(C#N)=C(N)C(C#N)(C#N)[C@H](c3cccc(OC)c3OC)[C@H]2C1 | -51 | -37 | 32 | 36*
Cc1nn(CC(=O)Nc2c(F)c(F)cc(F)c2F)c(=O)c2cccn12 | 3 | 2 | -1 | -3
CCN(CC)C(=O)Cn1c(=O)c2ccccc2n2c(=S)sc(-c3cccc(C)c3)c12 | -4 | -123 | 55* | 9
Brc1ccccc1-c1nnc(CSc2nnnn2-c2ccccc2)o1 | 7 | 111* | 0 | -2
COc1ccc2c(C(=O)NCCCCO)c(-c3ccc(S(C)(=O)=O)cc3)sc2c1 | -11 | 1 | 0 | -3
O=C1N/C(=C/c2ccc(N3CCOCC3)o2)C(=O)N1c1ccccc1 | -10 | 56* | 0 | 6
COc1cc(/C=C2/C(=O)ON=C2c2ccccc2)ccc1O | -9 | 56* | 4 | -8
COc1ccc(-c2nc3scc(-c4ccc(OC)c(OC)c4)c3c(=O)o2)cc1 | 0 | 57* | -1 | 3
CCCCc1ccc(N/C(N)=N/c2nc(C)cc(C)n2)cc1 | nt | -81 | 102* | nt
COc1ccc(-n2ccnc2SCC(=O)c2c(N)n(C3CC3)c(=O)[nH]c2=O)cc1 | nt | -1 | -1 | nt
Cc1ccc(C)c(S(=O)(=O)N2CCCC2CNC(=O)C(=O)NC2CC2)c1 (stereo not given) | -10 | 8 | -1 | 16
Cc1nc2c(-c3ccc(Cl)cc3)cnn2c(N)c1-c1ccc(F)cc1 | -6 | -12 | 1 | -11
CCOC(=O)C1=C(C)N=c2s/c(=C\c3ccc(O)c([N+](=O)[O-])c3)c(=O)n2C1c1ccccc1OC (stereo not given) | -5 | 30 | -1 | 0
COc1ccc(/C=c2\s/c(=C(/C#N)C(=O)NCc3ccco3)n(-c3ccccc3)c2=O)cc1 | -11 | -73 | 25 | -1
COc1ccc(CCN2C(=O)CC(Cc3ccccc3)C2=O)cc1OC (stereo not given) | -1 | 79* | 6 | 4

Screening results: PubChem BioAssay, several laboratories
